SW480 rerep: A quantitative high throughput screen for small molecules that induce DNA re-replication in SW480 colon adenocarcinoma cells; Potency, µM (doses to about 46.1 µM), inactives show at the top dose re-replication activation, most hits filed as activators; SW480 DNA re-replication, Hoechst DNA content imaging, 48 h; 1.8% of 340,000 active; AID 624297, 2012; further: potency means the concentration at half of the fitted maximal effect; % of control where 0% means no effect; nearly all actives have a fitted effect of over 55% in size
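DNA re-replication was detected as more nuclei of elevated Hoechst intensity after 48 hr exposure to compound (23 nL pinned per well of 250 cells).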
KB-3-1 cytotox: qHTS assay for MDR1-selective chemotherapeutics: Primary screen using the parental adenocarcinoma cell KB-3-1. KB-3-1 viability, CellTiter-Glo ATP luminescence, 72 h. AID 1347075, 2019. Potency, µM (titrated, usually from 46.1 µM), usual class: cytotoxic. 1.4% of 400,000 active; further: potency means the concentration at half of the fitted maximal effect; on the % scale 0 is the no-effect control and ±100 the full control effect; nearly all actives have a fitted effect of over 60% in size
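Cells are dispensed, compounds pinned in, plates held at 37 °C for 72 h, then CellTiter-Glo is added and luminescence read after 10 minutes. Cell line: parental KB-3-1 in phenol-red-free DMEM, 10% FBS.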
IL1B secr inh: qHTS for Inhibitors of Inflammasome Signaling: IL-1-beta AlphaLISA Primary Screen. AID 743279, 2014. activity change, % at 57.5 µM. THP-1 LPS/ATP IL-1B secretion, AlphaLISA, 16 h; stronger effect = lower value. 4.7% of 360,000 active; in the data active means activity change below about -50%; inconclusive means mostly about -30% to -49%; further: on the % scale 0 is the no-effect control and ±100 the full control effect
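THP-1 cells pretreated 1 hr with compounds (up to 57.5 uM final), then stimulated with LPS (250 ng/mL final) plus ATP (1.25 mM final); secreted IL-1B measured by AlphaLISA after 16 hr, decreased signal indicating inhibition.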
MCF10A rereplic: A quantitative high throughput screen for small molecules that induce DNA re-replication in MCF 10a normal breast cells | Potency, µM (doses to about 46.1 µM), for the others: at the highest dose activity, positive = re-replication, hits mostly activators | 2.9% of 350,000 active | MCF 10A DNA re-replication, Hoechst nuclear intensity, 48 h; further: potency means the concentration at half of the fitted maximal effect; % of control where 0% means no effect; nearly all actives have a fitted effect of over 50% in size
KB-V1 MDR tox: qHTS assay for MDR1-selective chemotherapeutics: Primary screen using the drug-selected MDR subline cells KB-V1; KB-V1 MDR cells viability, CellTiter-Glo, 72 h; Potency, µM (top dose mostly 46.1 µM), most hits filed as cytotoxic; 3.4% of 400,000 active; AID 1347076, 2019; further: potency means the concentration at half of the fitted maximal effect; on the % scale 0 is the no-effect control and ±100 the full control effect; nearly all actives have a fitted effect of over 60% in size
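Drug-selected KB-V1 cells, grown in DMEM lacking phenol red with 10% FBS, receive compound titrations; after three days at 37 degrees C, surviving cell ATP is quantified by CellTiter-Glo luminescence and responses normalized and curve-fitted.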
An asterisk follows results filed as active; i = inactive; ? = inconclusive; / = no result given; [ ] = remark or other dose. A selection: hits, their analogues and other compounds. The true share with any hit is near 9.9%. Unless noted, the call rests on the fitted dose curve; in most records, active means well fitted curve in the direction sought with a large enough effect; inconclusive means small, poorly fitted or top-dose-only effect, or another doubt; inactive means no such curve, though single readings can be large; an effect the other way counts as inactive or inconclusive.

SMILES	SW480 rerep	KB-3-1 cytotox	IL1B secr inh	MCF10A rereplic	KB-V1 MDR tox
O=S(=O)(c1cnc(Cl)c(Br)c1)N1CCN(c2ncccn2)CC1	-1.2%	i	-14.9	-0.8%	i
COc1cc(-c2cc3nc(NCCc4ccncc4)ccn3n2)cc(OC)c1OC	/	i	-58.0*	/	i
COCCNC(=O)C1(C)CCCN(Cc2ccc(-n3ccnc3)cc2)C1 (stereo not given)	/	i	29.2	/	i
Oc1ccc(-c2nc3ccccc3nc2-c2ccccc2)cc1	-0.4%	i	-64.7*	19.1%	i
c1cn2c(NC3CCCCC3)c(-c3ccc(SC4CCCCC4)cc3)nc2cn1	-1.5%	i	-63.3*	?	i
CC(=O)Nc1ccc(S(=O)(=O)c2c(N)n(CCN3CCOCC3)c3nc4ccccc4nc23)cc1	-1.2%	i	-6.7	10.0%	i
COc1ccc(/C=N/NC(=O)c2cccc([N+](=O)[O-])c2)cc1O	?	i	6.9	?	i
Cc1ccc2nc(-c3ccc(NC(=S)NC4CC(C)(C)NC(C)(C)C4)cc3)sc2c1	?	?	-96.8*	29.1µM*	i
O=C(Oc1ccc(F)cc1C(=O)/C=C/c1cccs1)c1cccc([N+](=O)[O-])c1	13µM*	i	?	?	i
CCOC(=O)CC(=O)Nc1c(C)cc(C)cc1C	-9.2%	i	-15.7	-5.8%	i
Cc1ccc(CNC(=O)C2CCC(=O)N(Cc3ccccc3F)C2)s1 (stereo not given)	?	i	-9.2	28.9%	i
NC(c1csc(Nc2nccc(C(F)(F)F)n2)n1)C1CCCCC1 (stereo not given)	/	i	?	/	i
CCOCCCn1c(SCC(=O)Nc2ccccc2Cl)nc2c(oc3ccccc32)c1=O	/	i	/	/	i
CCCN1CCN(S(=O)(=O)c2c(C)[nH]c(C)c2C(=O)N2CCCCC2)CC1	-9.9%	?	3.5	?	i
Cc1ccc2cc(CN(CC3CCCO3)C(=O)NC3CCCCC3)c(=O)[nH]c2c1C (stereo not given)	11.6%	i	-15.1	?	?
CCCCCCn1c(SCC(=O)NC2CCS(=O)(=O)C2)nc2ccccc2c1=O (stereo not given)	/	i	-18.9	/	i
COc1ccc(CCC(=O)Nc2ccc(C)c([N+](=O)[O-])c2)cc1	13.6%	i	16.0	18.8%	20.6µM*
CC1=NOC(=O)/C1=C\c1ccc(-c2ccccc2Br)o1	-13.4%	?	-96.4*	?	i
COc1ccc(Cn2c(CCC(=O)NCc3ccco3)nc3cccnc32)cc1	-2.7%	i	11.9	-2.2%	20.6µM*
COc1ccc(CN2CCN(Cc3ccc(Br)cc3)CC2)c(OC)c1OC	-10.6%	i	-4.6	?	i
CC(=O)N1CCN(C(=O)COC(=O)c2ccc(S(C)(=O)=O)cc2)CC1	-10.5%	i	6.3	-6.4%	i
CC(=O)Nc1cc(C(=O)N2CCc3ccccc3C2)ccc1Sc1ccc(Cl)cc1	8.5%	i	-11.0	23.1µM*	i
Fc1cc2[nH]c(=S)[nH]c2c(Br)c1N1CCSCC1	11.7%	2.06µM*	-4.7	8.8%	?
O=C(CSc1n[nH]c(-c2ccccn2)n1)Nc1ccc(F)cc1	3.26µM*	?	12.6	?	?
CN(C)c1nc(N)ncc1-c1ccc(Oc2ccccc2)cc1	-3.6%	i	12.2	6.2%	i
SMILES	SW480 rerep	KB-3-1 cytotox	IL1B secr inh	MCF10A rereplic	KB-V1 MDR tox
COc1ccc(CCN2C(=O)c3[nH]nc(-c4ccccc4O)c3C2c2cccc(Cl)c2)cc1 (stereo not given)	4.0%[9.22 µM]	18.4µM*	-25.7	?	?
C=CCOC(=O)C1=C(C)NC(SC)=C(C#N)C1c1cccs1 (stereo not given)	?	11.6µM*	-12.4	?	6.51µM*
CCOc1ccc(NC(=O)CN(C)C(=O)c2ccc(N3CCCC3)c([N+](=O)[O-])c2)cc1OCC	-2.4%	i	-4.0	0.2%	i
COc1ccccc1NC(=O)/C(=C/c1cccs1)NC(=O)c1ccco1	4.61µM*	i	/	2.3%	i
CSCCNC(=O)C1(C)CCN1C(=O)CCc1ccccc1 (stereo not given)	/	i	19.6	/	i
CSc1ccccc1NC(=O)CN(C)C(=O)C1CCN(C(=O)Nc2ccccc2)CC1	2.31µM*	i	-5.0	15.2%	i
CCOC(=O)c1ccc(N2C(=O)c3n[nH]c(C)c3C2c2ccc(OC)cc2OC)cc1 (stereo not given)	15.7%	?	-58.2*	?	?
CCCOc1cccn2c(N(C=O)Cc3ccc(OC)cc3)c(CC)nc12	/	i	8.8	/	?
CCC(C)NC(=O)CCC(=O)Nc1ccc2nc(N3CC(C)CC(C)C3)cc(C)c2c1 (stereo not given)	?	i	-58.7*	20.6µM*	i
Cc1ccc(-c2nn(-c3cccc(F)c3)cc2CN(Cc2nccn2C)C(C)C)o1	-101.4%	i	-96.5*	58.6%	?
CCn1c(=NC(=O)C2COc3ccccc3O2)sc2c(OC)ccc(OC)c21 (stereo not given)	-24.1%	i	-22.3	16.2%	9.2µM*
O=C(NCCc1csc(-c2ccc(C(F)(F)F)cc2)n1)c1ccc(F)c(F)c1	/	23.1µM*	/	/	13µM*
COC(=O)c1ccc(/C=N/Nc2nc3ccccc3[nH]2)cc1	-4.3%	i	-8.4	-5.9%	i
CN(CC(=O)Nc1c(Cl)cccc1Cl)C(=O)C1CCN(C(=O)Nc2ccccc2)CC1	-2.7%	i	-9.4	-0.3%	i
Cc1cc(=O)oc2cc(OCC(=O)OCC(=O)N3CCC(C)CC3)ccc12	?	i	-60.0*	-42.5%	i
CCC(=O)N(C1=C(NC)C(=O)c2ccccc2C1=O)C(C)C	?	2.59µM*	132.9	5.8µM*	?
O=C(c1ccccc1-c1nc(-c2ccccc2)no1)N1CCOCC1	-14.4%	i	19.8	7.1%	11.6µM*
Cc1cccc(-n2c3nc(=O)[nH]c(=O)c-3cc3cc([N+](=O)[O-])ccc32)c1	?	?	-100.6*	?	16.4µM*
Cc1cc(N/N=C/c2ccc(Cl)cc2)nc(NCc2ccccc2)n1	?	i	-83.9*	?	?
Cc1nnc(SC(C)C(=O)Nc2ccc(S(=O)(=O)N3CCCCCC3)cc2)s1 (stereo not given)	-2.5%	i	-7.7	13.7%	16.4µM*
Cc1cc(OCC(=O)Nc2ccccc2N2CCCC2)ccc1C(C)C	3.1%	i	?	?	?
Fc1cc2nccnc2cc1N1CCSCC1	-8.4%	i	-13.3	-3.5%	i

Compound activity: PubChem, National Center for Advancing Translational Sciences (NCATS)
